Measured values as given in PubChem BioAssay (Tox21).
Inconclusive results are not listed. Entries that show only a call come without a potency. Calls of active or inactive are those of the source. Calls follow the shape of the dose curve; as a rule, active = well fitted cell-killing curve with a large enough effect in the repeat runs; inconclusive = weak or mixed curves, or effect the other way; inactive = flat fitted curve, though single readings scatter.

assay: cAMP Responsive Elements (CRE) small molecule antagonists, cell-based qHTS assay: qHTS cell viability counter screen (AID 2060913); conditions: CRE-bla HEK293T viability, CellTiter-Glo luminescence, 5 h; series mostly up to 92.4 µM; also: nearly all actives have a fitted effect of over 40% in size
Procedure, shortened: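 CRE-bla HEK293T cells (2,000/well, 18 h) given compound plus NKH477 0.25 uM final for 3 h at 37C; viability counter-screen by CellTiter-Glo luminescence in same wells after 30 min.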

| Compound | Potency |
| --- | --- |
| O=C(CCNNC(=O)c1ccncc1)NCc1ccccc1 | inactive |
| CC(O)CN (stereo not drawn) | inactive |
| NS(=O)(=O)c1cc2c(cc1Cl)NC(C1CC3C=CC1C3)NS2(=O)=O (stereo not drawn) | inactive |
| Cc1ccc(Br)cc1 | inactive |
| O=C(O)C1CCC(C(=O)O)CC1 (stereo not drawn) | inactive |
| C=C1C2CCC(C2)C1(C)C (stereo not drawn) | inactive |
| CC(=O)CCC(=O)O | inactive |
| CC(=O)OCCC1CCCCC1 | inactive |
| COc1cc2c3cc1Oc1cc(ccc1O)C[C@@H]1c4c(cc(OC)c(O)c4Oc4ccc(cc4)C[C@@H]3N(C)CC2)CC[N+]1(C)C | inactive |
| CC(COC(C)(C)C)OCCCO (stereo not drawn) | inactive |
| O=C(CCCl)NCCc1ccccc1 | inactive |
| CC1(C)C(=O)N(Cl)C(=O)N1Br | inactive |
| CC(=O)Nc1ccc(OCCOCCOc2ccc(NC(C)=O)cc2)cc1 | inactive |
| C=CC(C)(CCC=C(C)C)OC(=O)CC(C)C (stereo not drawn) | inactive |
| NNC(=O)OCc1ccccc1 | inactive |
| CC1=C(C)S(=O)(=O)CCS1(=O)=O | inactive |
| CCOC(=O)c1ccc(NC(=O)CN2CCCCC2)cc1 | inactive |
| N[C@H]1CN(c2c(F)cc3c(=O)c(C(=O)O)cn(C4C[C@H]4F)c3c2Cl)CC12CC2 (stereo partly drawn) | inactive |
| O=C1OC(CN2CCOCC2)CN1/N=C/c1ccc([N+](=O)[O-])o1 (stereo not drawn) | inactive |
| CC(=O)N(CC(O)CO)c1c(I)c(C(=O)NCCO)c(I)c(C(=O)NCC(O)CO)c1I (stereo not drawn) | inactive |
| Cc1nc2n(c(=O)c1CCN1CCC(c3noc4cc(F)ccc34)CC1)CCCC2 | inactive |
| CC1=CCC(C(C)C)C=C1 (stereo not drawn) | inactive |
| CCOC(=N)CC(=O)OCC | inactive |
